# D2 PAM-1: human D2 receptor positive allosteric modulation | AID 624464 | actives 0.23% (n = 360,000) | potentiation, % (concentration not given with the values) | DiscoveRx D2 beta-arrestin cells, luminescence, 90 min; 100% = 57 uM dopamine signal; in the data active means potentiation above about 50%; inconclusive means mostly about 30% to 49%
#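 PathHunter D2 cells, attached overnight at 37 deg C, received compound in DMSO plus dopamine at EC20 (50 nM final) for 90 min at 37 deg C. Beta-arrestin recruitment was read as luminescence after 1 h with detection reagent at ambient temperature.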
# D2 antagonist: antagonizes the human D2 dopamine receptor; P14416; HEK293 TREx D2 cells, calcium flux, dopamine EC80; actives 2% (n = 340,000); inhibition, % at 10 µM; in the data active means inhibition above about 30%; inactive means below that, where a call was filed; further: 0% is about no effect
#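 Calcium mobilization kinetics were recorded at 1 s intervals in tetracycline-induced HEK293 T-REx D2 cells, first for 180 s after compound addition and then 180 s after EC80 dopamine.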
# D2 PAM-2: D2 dopamine receptor (human) potentiation; P14416; HEK293 T-REx D2, calcium flux, EC20 dopamine potentiation; potentiation, % at 10 µM; actives 0.34% (n = 340,000); AID 485347;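 active means potentiation over 3 SD above the plate norm, cut at about 30% in these data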; further: 0% is about no effect
#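 Tetracycline-induced HEK293 T-REx cells force-coupled to calcium signalling expressed D2; compounds were pin-added after a 10 s baseline, read kinetically 180 s, then an EC20 dopamine challenge followed with a further 180 s calcium read.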
# LDHA block: inhibitors of human lactate dehydrogenase A | activity change, % (values are at about 110 or 230 µM) | actives 0.15% (n = 480,000) | P00338 | purified LDHA, NADH/diaphorase-resazurin fluorescence; hits give low values; in the data active means activity change below about -30%; inconclusive means mostly about -25% to -30%;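 further: plate controls were DMSO wells for no effect and wells without enzyme for full effect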
#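 Enzyme activity of human lactate dehydrogenase 5 (2 nM; 0.06 mM NADH, 0.2 mM pyruvate, 5 min, RT) is measured via a resazurin/diaphorase fluorescence readout of residual NADH.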
# D2 ag-1: agonists of human D2 dopamine receptor | P14416 | HEK293 T-REx D2 cells, calcium flux agonist mode | activation, % at 2 µM | actives 0.53% (n = 340,000);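 active means activation over 3 SD above normal in the single-dose calcium agonist read, cut at about 30% in these data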; further: 0% is about no effect
#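 HEK293 Trex D2 cells, tetracycline-induced, o/n 30 C 5% CO2; no-wash Ca dye, RT 30–90 min; 10-cycle baseline, 23 nl cpd added, kinetic Ca read 180 s; agonist hits = positive Ca response.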
# D2 ag-2: activates the human D2 dopamine receptor; P14416; DiscoveRx PathHunter D2 beta-arrestin, luminescence, 90 min; 100% = 57 uM dopamine signal; activation, % (test concentration not listed); actives 0.084% (n = 360,000); AID 624465; in the data active means activation above about 40%; inconclusive means between about 15% and that limit
#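 Agonist mode: compounds alone added to overnight-plated D2 PathHunter cells for 90 min at 37 C, with 57 uM final dopamine (EC100) defining full response. Beta-arrestin recruitment detected by chemiluminescent reagent, read after 1 h at ambient temperature.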
# D3 arrestin ag: D3 receptor agonism confirmed, beta-arrestin readout; shares compounds with D2 ag-1; DiscoveRx D3 beta-arrestin cells, luminescence, 90 min; Potency, µM (series often up to 76.9 µM), for the others: at the top dose activation, most hits filed as activators; actives 4% (n = 2,300); AID 720506;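 further: potency means the concentration at half of the fitted maximal effect; 100% = dopamine control response; nearly all actives have a fitted effect of over 70% in size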
# Target sequence (P35462 whole entry, looked up): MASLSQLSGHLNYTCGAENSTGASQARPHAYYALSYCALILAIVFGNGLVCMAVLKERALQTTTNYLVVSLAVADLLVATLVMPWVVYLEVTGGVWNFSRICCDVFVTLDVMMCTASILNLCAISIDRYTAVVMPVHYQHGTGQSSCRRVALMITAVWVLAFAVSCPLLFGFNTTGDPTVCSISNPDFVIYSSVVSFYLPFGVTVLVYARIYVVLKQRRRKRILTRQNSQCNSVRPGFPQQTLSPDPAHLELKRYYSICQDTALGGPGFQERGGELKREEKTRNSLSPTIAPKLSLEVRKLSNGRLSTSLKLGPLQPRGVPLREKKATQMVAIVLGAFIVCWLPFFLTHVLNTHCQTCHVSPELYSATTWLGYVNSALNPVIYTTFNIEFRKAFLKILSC
# D2 ag-3: counter-screen for D3 agonists: human D2 dopamine receptor agonism | shares compounds with D2 ag-1 | DiscoveRx PathHunter D2 beta-arrestin, luminescence, 90 min; response scale: percent relative to full dopamine signal | Potency, µM (top dose mostly 76.9 µM), for inactives: at the top dose activation, actives largely listed as activators | actives 5.9% (n = 2,300) | AID 720507; further: potency means the concentration at half of the fitted maximal effect; % of control where 0% means no effect; nearly all actives have a fitted effect of over 70% in size
# Starred values were filed as active, the others as inactive; ? = inconclusive; nt = not tested or not shown. Rows were chosen to be rich in hits. Some 2.1% of all compounds tested hit in one or more screens of this group. Unless noted, the call rests on the fitted dose curve; in most records, active means well fitted activation curve with a large enough effect; inconclusive means small, poorly fitted or top-dose-only effect; inactive means flat fitted curve, though single readings scatter.
SMILES,D2 PAM-1,D2 antagonist,D2 PAM-2,LDHA block,D2 ag-1,D2 ag-2,D3 arrestin ag,D2 ag-3
COc1cccc(-c2c(C(=O)N/N=C(\C)c3cccs3)nnn2-c2nonc2N)c1,-6,3,-2,-11,37*,-2,-8%,-4%
C=CCn1c(=N)c(C#N)cc2c(=O)n3ccccc3nc21,8,15,-2,-2,0,-2,nt,nt
COc1ccc(C)cc1CNCc1ccco1,nt,nt,nt,-6,nt,nt,nt,nt
CCC/C(=C1/c2ccccc2C(=O)N1c1ccccc1)c1ccc2c(c1)OCO2,-1,-11,-1,2,-1,3,-10%,-3%
O=C(Oc1ccc(/C=N/Nc2nc(N3CCCCC3)nc(N3CCCCC3)n2)cc1)c1ccco1,-3,6,-3,-9,0,-4,nt,nt
CSc1nc2ccc(NC(=O)c3ccc(=O)n(C)n3)cc2s1,-9,20,-14,-5,17,1,22%,12%
COCCN(Cc1ccco1)C(=O)C1CCCN(c2ncnc3c2nc2n3CCCCC2)C1 (stereo not drawn),2,7,-19,1,-3,1,4%,-5%
CC12CCCC(C(N)=O)(CCC1)C2,nt,nt,nt,1,nt,nt,nt,nt
Cc1cccc(CN(C)CCc2ccccn2)c1,-10,5,-9,-22,1,0,nt,nt
CC(=O)OCCNc1cc(N2CCN(C)CC2)c2noc3c2c1C(=O)c1ccccc1-3,-3,0,-1,9,1,-2,nt,nt
COCc1ccc(-c2c(-c3ccccc3OC)sc3cc4c(cc23)OCO4)cc1,-6,40*,8,0,0,-2,1%,-3%
CCCc1cc(=O)oc2cc(OC(C)C(=O)NCc3ccncc3)ccc12 (stereo not drawn),nt,nt,nt,-23,nt,nt,nt,nt
Cc1[nH]n(-c2ccccc2)c(=O)c1/C=N/O,13,10,19,-2,0,-1,nt,nt
Cc1ccc(NC(=S)N2CCN(c3ccccn3)CC2)c(C)c1,-1,31*,-10,-7,34*,-2,3%,3%
N=C(N)N1CCN(Cc2ccccc2)CC1,nt,20,-18,nt,42*,nt,-5%,-3%
C=CCNC(=S)NNC(=O)c1ccc(OCCC)cc1,-8,6,-4,-3,-1,-5,nt,nt
COc1ccc(C2(CCN)CC(C)N(C)CC2C)cc1 (stereo not drawn),-14,23,-17,0,31*,0,-4%,3%
Cc1noc(C)c1COc1ccc(C(=O)N(C)CCOc2ccccc2)cc1,-2,-22,-26,-15,0,12,-8%,6%
COc1ccccc1C(CNC(=O)C(C)(C)Oc1ccc(Cl)cc1)N1CCCC1 (stereo not drawn),-11,-19,-3,-8,0,-3,nt,nt
CCOC(=O)C1CCCN(C2CCN(Cc3nc(Cc4ccccc4)no3)CC2)C1 (stereo not drawn),-30,34*,-16,-3,22,0,-2%,4%
OCc1nc2ccccc2n1CC(O)COc1ccccc1F (stereo not drawn),nt,nt,nt,3,nt,nt,nt,nt
CCCNC(=O)C(Cc1ccc(Cl)cc1)NC(=O)c1ccc(-c2ccccc2)cc1 (stereo not drawn),1,-2,-2,-3,0,0,nt,nt
COc1ccc2cc(C=O)n(C)c2c1,1,-1,1,0,0,-4,2%,-5%
CC1(C)CC(=O)C=C(c2ccc3ccccc3c2)C1,-8,nt,4,-4,nt,0,-2%,3%
CC(NC(=O)c1cc2cc(Br)cc(Br)c2o1)C1CC2CCC1C2 (stereo not drawn),nt,nt,nt,-6,nt,nt,nt,nt
SMILES,D2 PAM-1,D2 antagonist,D2 PAM-2,LDHA block,D2 ag-1,D2 ag-2,D3 arrestin ag,D2 ag-3
CC(NC(=O)CCC(=O)NC(C)c1ccccc1)c1ccccc1 (stereo not drawn),-5,-17,-3,-6,0,-2,nt,nt
COc1cccc(S(=O)(=O)NCc2ccc(C(=O)N3CCN(c4ccccc4)CC3)cc2)c1,5,56*,-16,-1,59*,?,-5%,?
O=C(COc1ccc2ccccc2c1)NNC(=O)Cc1ccccc1,-6,-12,1,-1,0,-1,nt,nt
Cc1cccc(C(=O)NNC(=S)NC(=O)c2cccs2)c1,-18,16,4,-2,26,-7,-10%,-10%
O=C(CN1CCN(c2ccccc2)CC1)Nc1ccc2c(c1)OCCO2,-35,45*,-31,-7,56*,14,15%,?
CCOC(=O)c1ccc(NC(=O)CN2CCN(Cc3ccccc3)CC2)cc1,-8,nt,nt,-12,nt,-4,nt,nt
O=C(Nc1ccc(N2CCOCC2)cc1)c1ccc(S(=O)(=O)N2CCCCC2)cc1,-15,4,-10,0,2,-2,-2%,-1%
CC(C)(O)C#Cc1ccc(CN2CCN(C3CCCCC3)C(CCO)C2)s1 (stereo not drawn),-12,-7,-10,-4,42*,-1,-15%,2%
CCCc1ccc(OCC(O)CN2CCN(c3ccccn3)CC2)cc1 (stereo not drawn),-11,74*,-20,1,78*,?,1.3µM*,?
COc1ccc(-c2c(C)oc3cc(OCC(=O)N4CCC(C(N)=O)CC4)ccc3c2=O)cc1,nt,nt,nt,-6,nt,nt,nt,nt
COc1ccc(N=C(N)SCc2ccccn2)cc1,-9,45*,-7,1,33*,-2,3%,-7%
Cc1ccc(NC(=O)C[n+]2cc(-c3ccccc3)n3c2CCC3)c(C)c1,-5,65*,-20,-11,81*,1,-23%,0%
CC(Oc1cc2oc(=O)cc(-c3ccccc3)c2cc1Cl)C(=O)NCC1CCC(C(=O)O)CC1 (stereo not drawn),-13,43*,-17,1,43*,2,4%,1%
O=C(NCc1ccccc1Cl)C(=O)Nc1cccc2[nH]ccc12,nt,nt,nt,3,nt,nt,nt,nt
OC(COc1c(F)cc(Br)cc1F)CN1CCN(c2ccc(F)cc2)CC1 (stereo not drawn),-14,71*,-30,0,59*,1,?,?
COc1cc(/C=C/C(=O)OCC(=O)Nc2cc(C)c(C)cc2[N+](=O)[O-])ccc1O,-8,22,9,0,-1,0,-4%,-2%
O=c1cc(CN2CCN(c3ccccn3)CC2)nc2sccn12,2,12,-17,-6,55*,8,10%,22%
COc1cc2cc(C(=O)N[C@@H](C)C(=O)Nc3ncc(C)s3)n(C)c2c(OC)c1OC,nt,nt,nt,4,nt,nt,nt,nt
O=CNc1ccccc1,-14,-8,-8,-8,0,2,-4%,-2%

# High-throughput results deposited in PubChem BioAssay by National Center for Advancing Translational Sciences (NCATS).
